# Screening data: PubChem, National Center for Advancing Translational Sciences (NCATS)
# Sampled rows, rich in hits. Any-hit rate of the full collection: about 10%.
# G9a block – inhibitors of human histone lysine methyltransferase G9a; Q96KQ7; G9a H3K9 monomethylation, AlphaScreen, 2 h; Potency, µM (series often up to 102 µM), hits mostly inhibitors; actives 8.8% (n = 350,000); note: nearly all actives have a fitted effect of over 75% in size
#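 Using a bead-based AlphaScreen, monomethylated H3K9 product from 2 h room-temperature reactions (G9a 20 nM, peptide 500 nM, SAM 20 uM) was detected with 0.5 ug/mL rabbit anti-H3K9me1 antibody.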
# BAZ2B block – inhibitors of human BAZ2B bromodomain. Q9UIF8. AlphaScreen BAZ2B-H3K14Ac peptide displacement. Potency, µM (highest dose often 114 µM), most hits filed as inhibitors. actives 4.4% (n = 360,000). AID 504333; note: nearly all actives have a fitted effect of over 60% in size
#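 Compounds, titrated to a top concentration of 110 uM, were incubated 30 min at room temperature with preformed BAZ2B/acetyl-K14 H3 peptide complex (50 nM each). Proximity signal was measured by AlphaScreen after 20 min with beads.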
# HP1b chromo inh – HP1-beta chromodomain-methylated histone interaction inhibition | P83916 | Potency, µM (top dose mostly 114 µM), most hits filed as inhibitors | AlphaScreen HP1-beta / biotin-H3K9me3 peptide binding | actives 0.56% (n = 390,000); note: nearly all actives have a fitted effect of over 70% in size
#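 AlphaScreen: HP1-beta (50 nM) preformed 30 min with biotin-H3(1-18)K9me3 peptide (50 nM) in PBS pH 7.4, 0.01% Tween-20. Compound added for 30 min at RT, then streptavidin donor/nickel chelate acceptor beads (10 ug/mL) for 30 min.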
# JMJD2A Tudor – inhibitors of human JMJD2A Tudor domain | O75164 | AlphaScreen JMJD2A-Tudor / H3K4me3 peptide binding | Potency, µM (series often up to 114 µM), most hits filed as inhibitors | actives 4.4% (n = 390,000) | AID 504339; note: nearly all actives have a fitted effect of over 50% in size
# Six1-Eya2 inh – Six1/Eya2 interaction inhibition | Q15475+O00167 | AlphaScreen GST-Six1/His-Eya2 binding, biochemical; stronger effect = lower value | activity change, % (no concentration beside the values) | actives 0.56% (n = 360,000) | AID 651725; in the data active = activity change below about -65%; inconclusive = mostly about -30% to -63%
#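 AlphaScreen with GST-Six1 and His-Eya2 (5X mix: 250 nM and 500 nM), glutathione donor and nickel acceptor beads; buffer 50 mM Tris pH 8.0, 300 mM NaCl, 1 mM TCEP; 1 h at 37 C in the dark.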
# CtBP-E1A blk – CtBP/E1A binding inhibition. AlphaScreen GST-E1A/His-CtBP binding, 1536-well; stronger effect = lower value. activity change, % (test concentration not listed). actives 0.49% (n = 340,000). AID 651724; in the data active = activity change below about -65%; inconclusive = mostly about -30% to -63%
#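 Steps: dispense buffer (Tris pH 8.0, NaCl 300 mM, TCEP 1 mM, BSA, Tween 20); add 5X protein mix (GST-E1A, His-CtBP, 125 nM each); pin 23 nL compound; 2 h at 37 °C, dark; add 5X beads (50 ug/mL); 1 h; read.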
# A number is an active result; i = inactive; ? = inconclusive; nt = no result shown; [ ] = another dose, or the depositor's remark. Unless noted, calls come from the whole dose curve; as a rule, active = well fitted inhibition curve with a large enough effect; inconclusive = small, poorly fitted or top-dose-only effect; inactive = no such curve, though single readings can be large or run the other way.
SMILES,G9a block,BAZ2B block,HP1b chromo inh,JMJD2A Tudor,Six1-Eya2 inh,CtBP-E1A blk
CCCN(CCC)CCCNC(=O)C1CCC(CNS(=O)(=O)c2ccc(NC(C)=O)cc2)CC1 (stereo not drawn),i,i,i,i,nt,nt
COC(=O)CCC(=O)OC1(C)C(=O)C2=CN(Cc3ccc4c(c3)OCO4)C(c3ccc(OC)cc3)=CC2=C(Br)C1=O (stereo not drawn),nt,nt,i,?,i,?
CCN(c1ccc(NC(=O)CCNC(=O)c2ccco2)cc1)C(C)C,5µM,i,i,i,i,nt
CCN1CCN(C(=O)C(=O)c2cn(CC(=O)N3CCCCCC3)c3ccccc23)CC1,50µM,i,i,i,i,i
COc1ccc(C(=O)Oc2c(CN3CCOCC3)cc(Cl)c3cccnc23)cc1,?,50µM,i,?,?,-65
O=C(NC(=S)NNC(=O)c1cccs1)c1ccccc1,8.9µM,i,i,i,i,i
O=C(Oc1ccc2c(c1)OCC2=O)c1ccc(Cl)cc1,i,i,i,i,-66,i
CCOC(=O)c1c[nH]c2c(Cl)ccc(Cl)c2c1=O,i,i,i,i,i,i
COc1ccc(-c2nnc3sc(COc4ccccc4)nn23)cc1,i,i,i,i,i,i
COc1ccc2cc1Oc1ccc(cc1)C[C@H]1c3c(cc(OC)c4c3Oc3c(ccc5c3[C@H](C2)N(C)CC5)O4)CCN1C,nt,nt,?,20µM,i,i
CCOC(=O)c1c(C)[nH]c(C)c1S(=O)(=O)NCC(=O)Nc1cccc(Cl)c1,i,i,i,i,nt,nt
COc1cc2c(cc1OC)-c1cc(NCc3ccccn3)nc(=O)n1CC2,nt,28µM,i,i[11.4 µM],-78,?
CC(C)C(=O)Nc1nnc(CCN2CCCCC2)s1,?,i,i,i,i,i
Cc1ccc(-c2c(C)c(-c3ccc(F)cc3)nc(N)c2C#N)o1,13µM,i,i,i,i,i
CCOc1cc(N2CCOCC2)c(OCC)cc1NC(=O)c1ccc(OCc2c(C)noc2C)c(OC)c1,i,i,i,i,i,i
O=S1(=O)CCC(NC(=S)NCCNC(=S)NC2CCS(=O)(=O)C2)C1 (stereo not drawn),50µM,i,i,i,i,i
COc1ccc(OC)c(/C=N/c2oc(-c3ccco3)c(-c3ccco3)c2C#N)c1,32µM,i,?,50µM,i,i
COCCCNCCOCCOc1ccccc1-c1ccccc1,?,50µM,?,2.5µM,i,i
O=C(CCNC(=O)c1ccc(Cl)cc1)Nc1ncccc1O,i,79.4µM,i,i,i,i
Cn1cnc([N+](=O)[O-])c1SCC(=O)NN,7.1µM,?,i,i,i,nt
C=CCCCCCCCCCCCC(O)CC(O)COC(C)=O (stereo not drawn) (tested in a mixture with another compound),i[2.33 µM],nt,nt,nt,nt,nt
Cc1cc(=O)oc2cc(OCC(=O)NCCc3nc4ccccc4[nH]3)ccc12,50µM,i,i,i,i,i
COCCn1cnnc1SCC(=O)Nc1ccc(Br)cc1F,i,i,i,i,i,i
Cc1cc(C(=O)N/N=C/c2ccc([N+](=O)[O-])s2)c2ccccc2n1,i,i,i,i,i,i
COc1ccc(C(C(=O)NC2CCCC2)N(C(=O)c2snc(C(N)=O)c2N)c2cccc(O)c2)cc1 (stereo not drawn),70.8µM,?,i,?,i,i
SMILES,G9a block,BAZ2B block,HP1b chromo inh,JMJD2A Tudor,Six1-Eya2 inh,CtBP-E1A blk
COc1ccc(-c2c3c(=O)n(C)c(=O)n(C)c3c3c(-c4ccccc4)nc4ccccc4n23)cc1,i,i,i,i,nt,nt
CS(=O)(=O)NN1C(=O)c2ccccc2NC1c1cccs1 (stereo not drawn),i,i,i,3.55µM,i,nt
O=[N+]([O-])c1cc(O)c2ncccc2c1,i,5.6µM,i,18µM,-83,-94
CN(C)c1ccc(C(=O)OCC(=O)NC2CCCCCC2)cc1,i,nt,i,i,i,i
O=C(NCC1CC1)c1onc(CSc2nc3ccccc3[nH]2)c1C(=O)NCC1CC1,nt,?,i,i,i,i
CN(C)S(=O)(=O)c1cccc(N=c2scc(-c3ccc4c(c3)NC(=O)CO4)n2CC2CCCO2)c1 (stereo not drawn),i[12.7 µM],50µM,?,?,?,i
Cc1cc(OCCn2nc(C(=O)O)c3ccccc3c2=O)ccc1C(C)C,i,i,i,i,i,i
CC(C)CCNC(=O)c1onc(CSc2ccccn2)c1C(=O)NCCC(C)C,nt,nt,i,35.5µM,i,i
COc1cccc(/C=C/C(=O)OCC(=O)c2c[nH]c3ccccc23)c1OC,i,i,i,i,i,i
